Shiga inhibitor: A qHTS for Small Molecule Inhibitors of Shiga Toxin | Vero cells, Shiga toxin protein synthesis inhibition reporter | inhibition, % at 38.7 µM | 290,000 tested, 9.2% active; in the data active = inhibition mostly above about 28%, no sharp cut-off; inactive = mostly below about 43%; note: 0% is about no effect
TbPYK inhibitor: qHTS of Trypanosoma Brucei Inhibitors. TbPYK enzyme, Kinase-Glo Plus ATP luminescence, 45 min. pyruvate kinase (Trypanosoma brucei), Q57TT1. 410,000 tested, 0.12% active. Potency, µM (highest dose often 76.8 µM), for the others: top-dose activity, negative = inhibition, hits mostly inhibitors. AID 624173, 2012; active = well fitted curve in the direction sought with a large enough effect; an effect the other way counts as inactive or inconclusive; note: potency is the fitted concentration of half-maximal effect; % is set by controls: 0 for no effect and ±100 for the full control effect; nearly all actives have a fitted effect of over 50% in size
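Screened from lowest to highest concentration, compounds were pinned into TbPYK/substrate mixtures, and ADP (130 uM final) was added. Plates sat at room temperature for 45 min prior to Kinase-Glo Plus detection by luminescence.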
NS1 inh: qHTS Assay for Inhibitors of Influenza NS1 Protein Function; Potency, µM (series often up to 46.1 µM), for inactives: at the top dose activity, positive = more growth; 270,000 tested, 0.4% active; AID 2326, 2010; note: potency is the fitted concentration of half-maximal effect; actives are rising curves; nearly all actives have a fitted effect of over 50% in size
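A cell-based growth assay was used: compounds that relieve NS1-induced slow growth of budding yeast raise OD600. Assay medium was yeast nitrogen base with ammonium sulphate and -URA supplement, pH 6.0, with 2% galactose.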
SARS PLP yeast: qHTS of Yeast-based Assay for SARS-CoV PLP. AID 485353, 2010. Potency, µM (titrated, usually from 32.9 µM), for inactives: top-dose activity, positive = growth rescue, most hits filed as activators. S. cerevisiae expressing SARS-CoV PLpro, growth rescue. 330,000 tested, 0.19% active; note: potency is the fitted concentration of half-maximal effect; 0% is about no effect; nearly all actives have a fitted effect of over 55% in size
Cycloheximide cs: Cycloheximide Counterscreen for Small Molecule Inhibitors of Shiga Toxin. cell reporter, cycloheximide protein synthesis inhibition counterscreen. max response, %. 300,000 tested, 12% active. AID 2314, 2010; in the data active = max response mostly above about 13%, no sharp cut-off; inactive = mostly below about 14%; note: read at 38.3 µM for the half of the compounds with a filed dose; 0% is about no effect
LmPK inhibitor: qHTS Assay for Inhibitors of Leishmania Mexicana Pyruvate Kinase (LmPK); Q27686; 290,000 tested, 0.37% active; AID 1721, 2009; purified LmPK, Kinase-Glo ATP luminescence, 1 h; Potency, µM (doses to about 57.5 µM), inactives show at the top dose activity change, negative = inhibition, most hits filed as inhibitors; active = well fitted curve in the direction sought with a large enough effect; an effect the other way counts as inactive or inconclusive; note: potency is the fitted concentration of half-maximal effect; % is set by controls: 0 for no effect and ±100 for the full control effect
Target sequence (Q27686 whole entry, looked up): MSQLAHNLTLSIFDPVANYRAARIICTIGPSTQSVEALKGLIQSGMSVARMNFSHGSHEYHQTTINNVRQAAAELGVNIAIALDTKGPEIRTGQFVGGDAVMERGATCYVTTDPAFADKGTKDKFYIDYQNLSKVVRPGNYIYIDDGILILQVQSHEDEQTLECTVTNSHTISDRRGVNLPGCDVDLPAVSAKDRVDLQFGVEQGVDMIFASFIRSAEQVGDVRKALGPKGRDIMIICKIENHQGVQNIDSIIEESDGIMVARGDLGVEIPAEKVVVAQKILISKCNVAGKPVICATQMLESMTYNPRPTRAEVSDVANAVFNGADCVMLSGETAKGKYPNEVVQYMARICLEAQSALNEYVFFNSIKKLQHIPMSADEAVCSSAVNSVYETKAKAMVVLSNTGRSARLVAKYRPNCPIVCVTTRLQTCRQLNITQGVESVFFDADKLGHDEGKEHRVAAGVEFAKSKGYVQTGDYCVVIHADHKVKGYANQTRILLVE
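Purified LmPK (0.1 nM) with 0.5 mM PEP and 0.1 mM ADP in imidazole buffer pH 7.2 with MgCl2/KCl, 1 h at room temperature. ATP formed was read by luciferase luminescence and normalized to no-enzyme and uninhibited controls.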
* marks the source's active call; other numbers are inactive results; [ ] = another dose, or the depositor's remark. The sample as a whole holds a higher share of hits than the screen did. Unless noted, calls come from the whole dose curve.

COc1ccc2c(c1)CCC/C2=N/OC(=O)c1ccccc1OC was read as Shiga inhibitor 41, TbPYK inhibitor -7%, SARS PLP yeast -15%, Cycloheximide cs 29* and LmPK inhibitor 15%.
O=C1NC(c2ccccn2)Nc2sc3c(c21)CCC3 (configuration not stated) was read as Shiga inhibitor 99*, TbPYK inhibitor -13%, NS1 inh -18%, SARS PLP yeast 3%, Cycloheximide cs 31* and LmPK inhibitor -9%.
Cc1cccc(N(CC(=O)NC2CCCCC2)C(=O)CCC(=O)Nc2cc(C)ccn2)c1 was read as NS1 inh 2%.
Screening CC1CCC/C(=N\Nc2ccc(Cl)c(C(=O)O)c2)C1 (configuration not stated) returned Shiga inhibitor 60*, TbPYK inhibitor -7%, NS1 inh 11%, SARS PLP yeast -18%, Cycloheximide cs 165* and LmPK inhibitor 7%.
`O=C(Nc1nc(-c2ccccn2)cs1)C1CC1` gave Shiga inhibitor 43*, TbPYK inhibitor -2%, NS1 inh -5%, SARS PLP yeast inconclusive, Cycloheximide cs 32* and LmPK inhibitor -8%.
`CCN(CC(=O)Nc1cccc(OC)c1)CC(=O)Nc1ccc(Br)c(C)c1` gave Shiga inhibitor 3, TbPYK inhibitor 6%, NS1 inh -10%, SARS PLP yeast -5%, Cycloheximide cs -3 and LmPK inhibitor 4%.
O=C(Nc1ccc(CN2CCCCC2)cc1)c1cc(Br)ccc1Cl was read as Shiga inhibitor 6, TbPYK inhibitor 3%, NS1 inh 2%, SARS PLP yeast 0%, Cycloheximide cs -1 and LmPK inhibitor 0%.
Screening COc1ccc(NC(C)c2ccccc2)cc1 (configuration not stated) returned Shiga inhibitor 84*, TbPYK inhibitor -19%, SARS PLP yeast 9%, Cycloheximide cs 35* and LmPK inhibitor 1%.
CC(=O)Nc1ccc2nc(NC(=O)CS(=O)(=O)c3ccc(C)cc3)sc2c1 was read as TbPYK inhibitor 6%[15.4 µM].
For Cc1ccccc1OCCOc1ccccc1C=C(C#N)C#N the results were Shiga inhibitor 36*, NS1 inh -23%, SARS PLP yeast -25%, Cycloheximide cs 28* and LmPK inhibitor 5%.
Screening CSc1nc2ccc(NC(=O)c3nn(C(C)C)c(=O)c4ccccc34)cc2s1 returned Shiga inhibitor 102*, TbPYK inhibitor 6%, NS1 inh inconclusive, SARS PLP yeast 16%, Cycloheximide cs 53* and LmPK inhibitor -3%.
Oc1ccc(N2CCN(Cc3ccc(OCCCN4CCCCC4)cc3)CC2)cc1 was read as Shiga inhibitor -3, TbPYK inhibitor inconclusive, SARS PLP yeast -1%, Cycloheximide cs -2 and LmPK inhibitor 5%.
For CNC(=S)N1CCN(c2nc(-c3ccc(Cl)cc3)cs2)CC1 the results were Shiga inhibitor 21, TbPYK inhibitor -15%, NS1 inh 15%, SARS PLP yeast -3%, Cycloheximide cs 16* and LmPK inhibitor 7%.
For COc1ccc(C(=O)NC(=S)NCc2ccco2)cc1OC the results were Shiga inhibitor -8, TbPYK inhibitor -3%, NS1 inh 28%, SARS PLP yeast -9%, Cycloheximide cs -1 and LmPK inhibitor 6%.
Screening CCOc1ccc(-c2cnc(NCc3cccc4ccccc34)n2CCOC)cc1 returned Shiga inhibitor -9, TbPYK inhibitor 9%, NS1 inh -43%, SARS PLP yeast -13%, Cycloheximide cs -3 and LmPK inhibitor 0%.
`Cc1cccc(OCCN2C(=O)c3ccccc3C2=O)c1` gave Shiga inhibitor 89*, TbPYK inhibitor 1%, NS1 inh -10%, SARS PLP yeast -3%, Cycloheximide cs 49* and LmPK inhibitor -8%.
For COc1ccc(-c2cc(C(=O)N3CCc4ccccc4C3)no2)cc1 the results were Shiga inhibitor 88*, TbPYK inhibitor -1%, SARS PLP yeast 0%, Cycloheximide cs 28* and LmPK inhibitor -1%.
N/C(CN1CCCC1=O)=N\OC(=O)c1ccc(Cl)c(Cl)c1 was read as Shiga inhibitor -6, TbPYK inhibitor 4%, NS1 inh -12%, SARS PLP yeast 9%, Cycloheximide cs 23* and LmPK inhibitor -11%.
`COc1ccccc1/C=C/C(=O)NCc1ccccn1` gave Shiga inhibitor 16, TbPYK inhibitor -21%, NS1 inh -2%, SARS PLP yeast -1%, Cycloheximide cs 10 and LmPK inhibitor -1%.
For CC(=O)c1ccc(OC2(C)CCN(Cc3ccc4c(c3)OCCO4)C2)cc1 (configuration not stated) the results were TbPYK inhibitor -1%.
Cc1cccc(-n2c(O)c(/C=C3/C(c4ccccc4)=Nc4ccccc43)c(=O)[nH]c2=O)c1 was read as Shiga inhibitor 32*, TbPYK inhibitor -6%, NS1 inh -99%, SARS PLP yeast -4%, Cycloheximide cs 20* and LmPK inhibitor -1%.
`CC(=O)Nc1ccc2c(c1)ncn2C` gave Shiga inhibitor -4, TbPYK inhibitor -6%, NS1 inh 11%, SARS PLP yeast 25%, Cycloheximide cs -2 and LmPK inhibitor -3%.
Cc1ccc(/C=C2\SC(=S)N(CCC(=O)NNS(=O)(=O)c3ccc(C)cc3)C2=O)cc1 was read as Shiga inhibitor 13, TbPYK inhibitor -8%, NS1 inh 12%, SARS PLP yeast 25%, Cycloheximide cs 25* and LmPK inhibitor 5%.
For CC(C)c1ccc(NC(=O)C2CCCN(S(=O)(=O)c3cccc4cccnc34)C2)cc1 (configuration not stated) the results were TbPYK inhibitor 6%.
Cc1ccc2c(=O)cc(C(=O)Nc3ccc(S(=O)(=O)Nc4onc(C)c4C)cc3)oc2c1C was read as TbPYK inhibitor -2%.
`O=C(CSc1n[nH]c(-c2ccccc2Cl)n1)NCCc1ccccc1` gave TbPYK inhibitor -6%.
`Cc1ccc(NC(=O)C2Cc3ccccc3C(=O)O2)cc1` (configuration not stated) gave Shiga inhibitor 87*, TbPYK inhibitor -6%, SARS PLP yeast 0%, Cycloheximide cs 36* and LmPK inhibitor -12%.
`O=C(NCc1ccc(F)cc1)C(=O)Nc1ccc2nc3n(c(=O)c2c1)CCCCC3` gave TbPYK inhibitor -3%.
`COc1ccc(C(=O)Nc2ccc(NC(=O)c3ccccc3F)cn2)cc1` gave Shiga inhibitor 22, TbPYK inhibitor 0%, NS1 inh 3%, SARS PLP yeast -6%, Cycloheximide cs 0 and LmPK inhibitor 0%.
Screening CCOc1ccc(C(=O)OCC(=O)N2CCCC2)cc1 returned Shiga inhibitor 59*, TbPYK inhibitor -5%, NS1 inh -5%, SARS PLP yeast -1%, Cycloheximide cs 27* and LmPK inhibitor -2%.
Screening CCN(C(=O)COC(=O)c1ccc2c(c1)OCO2)c1ccc(F)cc1 returned TbPYK inhibitor 5% and SARS PLP yeast -2%.

Source: PubChem
